HT1080NT lethal: qHTS for induction of synthetic lethality in tumor cells producing 2HG: qHTS for the HT-1080-NT fibrosarcoma cell line. hit rate 1.6% among 360,000. Potency, µM (top dose mostly 46.1 µM), for inactives: at the highest dose activity, negative = less viability, actives largely listed as cytotoxic. HT-1080-NT fibrosarcoma viability, CellTiter-Glo ATP luminescence, 48 h;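 further: NT is the 2HG producing partner of a matched IDH1 knockdown line; 0% = DMSO-treated cells and -100% = media-only wells without cells; nearly all actives have a fitted effect of over 55% in size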
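Read-out is CellTiter-Glo luminescence after 10 minutes at room temperature, following 48 hours' compound treatment of HT-1080-NT cells (750 cells/well, RPMI, 5% FBS, 37 degrees C).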
TGFb inhibitor: qHTS for Inhibitors of TGF-b; Potency, µM (series often up to 46.1 µM), inactives show at the highest dose activity, negative = inhibition, hits mostly inhibitors; hit rate 1.2% among 410,000; HepG2 CAGA-GFP TGF-b/SMAD3 reporter, GFP fluorescence, 18 h; TGF-beta stimulated, 500 pg/mL final; further: on the % scale 0 is the no-effect control and ±100 the full control effect; nearly all actives have a fitted effect of over 65% in size
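First, reporter cells (HEPG2 CAGA-GFP) rested 2 h at 37 degrees C. Next, compounds were pinned in and TGF-beta added to 500 pg/mL final. After 18 h, GFP was imaged per cell and summed per well.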
HepG2 tox-1: qHTS for Inhibitors of TGF-b: Cytotox Counterscreen. AID 588856, 2011. hit rate 0.76% among 410,000. HepG2 CAGA-GFP viability, ATP luminescence, 18 h. Potency, µM (top dose mostly 46.1 µM), inactives show at the highest dose activity change, negative = cytotoxicity, hits mostly cytotoxic
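HepG2 CAGA-GFP cells (1000/well, DMEM with 1% FBS) received compound, then TGF-beta at 500 pg/mL final, and were incubated 18 hours at 37 degrees C. Viability was read by CellTiter-Glo luminescence. Media-only wells were set as complete cell-killing and DMSO as no toxicity.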
HT1080 IDH1KD tx: qHTS for induction of synthetic lethality in tumor cells producing 2HG: qHTS for the HT-1080-IDH1KD cell line. Potency, µM (titrated, usually from 46.1 µM), inactives show top-dose activity, negative = toxicity, hits mostly cytotoxic. AID 686971, 2013. HT-1080 IDH1 knockdown viability, ATP luminescence, 48 h. hit rate 2% among 360,000;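 further: 0% = DMSO wells and -100% = cell-free medium wells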
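HT-1080-IDH1KD cells (IDH1 knocked down), 750/well in RPMI with 5% FBS, treated with compound 48 h at 37 degrees C. Viability by CellTiter-Glo luminescence, normalised to DMSO and no-cell wells; concentration-response curves classed.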
S2 tox: Viability Counterscreen for Primary qHTS for Inhibitors of ATXN expression. S2 cells (HEK-293 line with an ATXN2-luciferase reporter) viability, CellTiter-Fluor protease fluorescence, 24 h. Potency, µM (top dose mostly 56.7 µM), most hits filed as cytotoxic. hit rate 0.49% among 400,000; further: nearly all actives have a fitted effect of over 40% in size
ATXN2 expr inh: Primary qHTS for Inhibitors of ATXN expression; HEK-293 ATXN2-luciferase reporter, luminescence, 24 h; Potency, µM (series often up to 57 µM), inactives show at the highest dose activity change, negative = inhibition, hits mostly inhibitors; hit rate 0.72% among 360,000; further: on the % scale 0 is the no-effect control and ±100 the full control effect; nearly all actives have a fitted effect of over 55% in size
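qHTS (up to 57 uM final) was run with 24 h compound exposure of reporter cells at 37 °C. Each well was multiplexed: SteadyGlo luminescence measured ATXN2-luciferase expression after a fluorogenic Gly-Phe-AFC viability readout (25 uM final).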
TGFb CAGA inh: qHTS for Inhibitors of TGF-b: Confirmation of Cherry Picks. shares compounds with TGFb inhibitor. HepG2 CAGA-GFP TGF-b reporter, GFP fluorescence, 18 h; cells stimulated with TGF-beta, 500 pg/mL. hit rate 63% among 1,600. Potency, µM (top dose mostly 46.1 µM), for the others: top-dose activity, negative = inhibition, actives largely listed as inhibitors. AID 720534, 2013; further: on the % scale 0 is the no-effect control and ±100 the full control effect; nearly all actives have a fitted effect of over 65% in size
HepG2 tox-2: qHTS for Inhibitors of TGF-b: Cytotox Counterscreen for Cherry Picks | hit rate 27% among 1,600 | AID 720535, 2013 | shares compounds with TGFb inhibitor | Potency, µM (doses to about 46.1 µM), inactives show top-dose activity, negative = cytotoxicity, usual class: inhibitors | HepG2 CAGA-GFP viability, ATP luminescence, 18 h; cells stimulated with TGF-beta, 500 pg/mL; further: on the % scale 0 is the no-effect control and ±100 the full control effect; nearly all actives have a fitted effect of over 70% in size
TGFb CCL64 inh: qHTS for Inhibitors of TGF-b: CCL64 Cells Orthogonal Assay for Cherry Picks; shares compounds with TGFb inhibitor; CCL64 CAGA-GFP reporter, TGF-b stimulated, GFP fluorescence, 18 h; Potency, µM (doses to about 46.1 µM), for the others: top-dose activity, negative = inhibition, actives largely listed as inhibitors; hit rate 41% among 1,600; AID 720536, 2013; further: nearly all actives have a fitted effect of over 65% in size
TGFb COP inh: qHTS for Inhibitors of TGF-b: Hit Validation in HepG2 Cells using COP promoter; hit rate 3% among 1,600; AID 720537, 2013; shares compounds with TGFb inhibitor; HepG2 COP-GFP TGF-b reporter, GFP fluorescence, 18 h; cells stimulated by added recombinant TGF-beta; Potency, µM (highest dose often 46.1 µM), for the others: at the top dose activity, negative = inhibition, actives largely listed as inhibitors; further: nearly all actives have a fitted effect of over 70% in size
Active calls of the source: *; i = inactive; ? = inconclusive; / = no result shown; [ ] = remark or other dose. A selection: hits, their analogues and other compounds. The true share with any hit is near 3.9%. The call rests on the fitted dose curve; in most records, active means well fitted curve in the direction sought with a large enough effect; inconclusive means small, poorly fitted or top-dose-only effect, or another doubt; inactive means no such curve, though single readings can be large; an effect the other way counts as inactive or inconclusive. Potency means the concentration at half of the fitted maximal effect.

SMILES	HT1080NT lethal	TGFb inhibitor	HepG2 tox-1	HT1080 IDH1KD tx	S2 tox	ATXN2 expr inh	TGFb CAGA inh	HepG2 tox-2	TGFb CCL64 inh	TGFb COP inh
Cc1ccc(SC(C)C(=O)NCc2ccncc2)cc1 (stereo unspecified)	7.7%	?	-28.2%	4.4%	i	4.8%	?	2.9%	14.5%	-8.1%
CCc1nnc(NC(=O)c2ccncc2)s1	18.7%	-14.3%	-27.4%	13.9%	i	4.7%	/	/	/	/
CC(Nc1ccccc1CO)C(=O)Nc1cccc(Cl)c1Cl (stereo unspecified)	-20.6%	3.98µM*	-32.0%	-10.8%	i	?	5.17µM*	2.06µM*	-20.3%	-14.8%
Cc1ccc(Cc2c(-c3cccc(Cl)c3)nc3ccc(C)cn23)cc1	?	10µM*	-10.3%	?	?	-36.3%	18.4µM*	?	?	54.8%
CC(C)C[C@H]1CN([C@@H](Cc2ccc(O)cc2)CN2CCC[C@@H]2CN2C(=S)NC[C@@H]2Cc2ccccc2)C(=S)N1CC1CCCCCC1	?	10µM*	-4.9%	-26.1%	?	?	?	-8.7%	?	28.3%
Cc1cc(Cl)ccc1N=c1ssnc1Cl	?	7.94µM*	-23.0%	23.1µM*	i	-21.3%	23.1µM*	?	?	4.2%
O=S1(=O)CCO[C@H]2CCCC[C@@H]2N1Cc1ccccc1F	/	-14.5%	-2.7%	/	/	/	/	/	/	/
Cc1nc2cccnc2n1-c1cccc(C(=O)NCCc2ccc(S(N)(=O)=O)cc2)c1	/	7.5%	-1.7%	/	/	/	/	/	/	/
CC(=O)N1c2ccc(S(=O)(=O)NCC3CCC(C(=O)Nc4cccc(C)c4C)CC3)cc2CC1C (stereo unspecified)	/	?	-29.1%	/	/	/	/	/	/	/
Cc1ccc(CNc2ccc(-c3nc(-c4ccncc4)no3)cc2[N+](=O)[O-])cc1	/	0.1%	-14.8%	/	i	-0.9%	/	/	/	/
CCCCSc1nc(C)cc(SCC(=O)N/N=C/c2cccc(OC)c2O)n1	?	7.94µM*	-26.2%	?	?	7.08µM*	8.2µM*	?	11.6µM*	-1.2%
COc1ccc(OC)c2sc(NC(=O)CCSc3ccccc3)nc12	-15.9%	-8.4%	-8.6%	-21.4%	i	-7.4%	/	/	/	/
O=C(Nc1ccc(S(=O)(=O)NC2=NCCCCC2)cc1)c1ccc([N+](=O)[O-])s1	?	7.08µM*	-104.8%	?	i	?	11.6µM*	?	20.6µM*	27.2%
CN(CC(=O)Nc1cccc(S(=O)(=O)N2CCCC2)c1)CC(=O)Nc1ccc(Cl)c(C(F)(F)F)c1	9.2µM*	15.8µM*	-14.1%	18.4µM*	?	?	16.4µM*	?	29.1µM*	59.7%
CSc1cccc(NC(=O)c2cnn(-c3ccc(F)cc3)c2-n2cccc2)c1	/	8.6%	-3.0%	/	i	-16.4%	/	/	/	/
COc1ccc(/C=C/C(=O)c2ccc([N+](=O)[O-])o2)cc1OC	?	2.51µM*	11.2µM*	?	?	8.91µM*	2.91µM*	4.61µM*	2.06µM*	0.5%
CCOc1ccc(N(CC(=O)N/N=C/c2cc([N+](=O)[O-])ccc2Cl)S(C)(=O)=O)cc1	-0.8%	7.94µM*	0.4%	-23.4%	i	-15.4%	14.6µM*	-2.9%	?	15.6%
COc1ccc(CNS(=O)(=O)c2cc(-c3cc(C)no3)ccc2OC)cc1OC	9.9%	-3.6%	0.1%	11.2%	i	-8.2%	/	/	/	/
O=C1c2cc(Cl)ccc2-c2c(O)cc(Cl)cc21	9.2µM*	11.2µM*	-15.4%	23.1µM*	i	?	11.6µM*	?	8.2µM*	27.0%
CCN(CC)S(=O)(=O)c1ccc2c(c1)N(CC(=O)Nc1ccc(OC)cc1)C(=O)CS2	/	-2.6%	-48.0%	/	i	6.2%	/	/	/	/
O=[N+]([O-])c1ccc(N2CCN(Cc3ccccc3)CC2)c2c1no[n+]2[O-]	23.1µM*	3.16µM*	3.55µM*	14.6µM*	3.55µM*	/	?	4.11µM*	5.17µM*	?
O=C(O)c1ccc(NC2=C/C(=N/S(=O)(=O)c3ccccc3)c3ccccc3C2=O)cc1	4.11µM*	5.62µM*	3.98µM*	5.8µM*	/	35.5µM*	6.51µM*	18.4µM*	11.6µM*	?
COc1ccc(C(NC(=O)CN2C(=O)NC3(CCc4ccccc43)C2=O)c2ccccc2)cc1 (stereo unspecified)	?	?	-8.9%	?	?	/	?	-13.2%	-22.5%	-9.7%
COc1cc(/C=C/C(=O)c2ccc([N+](=O)[O-])o2)ccc1O	18.4µM*	1.12µM*	-44.5%	?	3.55µM*	?	4.11µM*	8.2µM*	2.91µM*	?
Cc1cc(C)c2c(N)c3ccccc3nc2n1	?	11.2µM*	9.7%	?	/	?	20.6µM*	18.4µM*	13µM*	4.9%
Cc1ccc(-c2ccc(CN3C(C(C)C)C(=O)N(Cc4cn(CCC5OCCO5)nn4)CCS3(=O)=O)cc2)c(C)c1 (stereo unspecified)	?	11.2µM*	-76.4%	23.1µM*	?	?	23.1µM*	?	23.1µM*	-21.0%
